Where “and” joins values, the source holds several entries; their conditions need not be identical. Equal values may be shown once. Records with an inconclusive call do not appear. Values without a mark were called inactive. Calls of active or inactive are those of the source. Calls follow the shape of the dose curve; as a rule, active = well fitted cell-killing curve with a large enough effect in the repeat runs; inconclusive = weak or mixed curves, or effect the other way; inactive = no such curve, though single readings can be large or run the other way.
Potency is read from the fitted curve at half-maximal effect.

The first assay in a line: qHTS assay for identifying genotoxic compounds that show differential cytotoxicity against isogenic chicken DT40 cell lines with known DNA damage response pathways - wild type cell line (AID 743012). Also: nearly all actives have a fitted effect of over 60% in size. As to conditions: DT40 wild type chicken cells viability, CellTiter-Glo, 40 h; series mostly up to 68.4 µM; activity change, negative = cytotoxicity: at the top concentration. In a few lines: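 Wild type DT40, 300 cells/well, ~0.5 h settle at 37 C/5% CO2; compounds in DMSO added by pintool; 40 h at 37 C/5% CO2; CellTiter-Glo, 30 min RT; luminescence.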
In general terms: In qHTS, concentration-response curves come from the screen itself.
For `[Cl-].[Cl-].[Hg+2]`, the Potency was 841 nM (active) and 3.84 µM (active) and 193 nM (active).
Consider `C[Si](Cn1cncn1)(c1ccc(F)cc1)c1ccc(F)cc1`, for which the Potency is 12.6 µM (active) and 10.9 µM (active).
Consider `CCCCNC(=O)OCC#CI`, for which the Potency is 3.05 µM (active) and 611 nM (active).

A further assay in a line: qHTS assay for identifying genotoxic compounds that show differential cytotoxicity against isogenic chicken DT40 cell lines with known DNA damage response pathways - Rev3 mutant cell line (AID 743014). Also: nearly all actives have a fitted effect of over 55% in size. As to activity, negative = cytotoxicity: % is scaled to controls: 0 for no effect and ±100 for the full control effect. The conditions noted are these: chicken DT40 Rev3-/- viability, CellTiter-Glo, 40 h; series mostly up to 68.4 µM; activity, negative = cytotoxicity: at the top concentration.
Regarding `Cc1ncc(C[n+]2csc(CCO)c2C)c(N)n1`, the Potency entry is “inactive”.
For `C=CCSSCC=C`, the “activity, negative = cytotoxicity” value was -6.02%.
As to `CCCCC(CC)COC(=O)c1c(Br)c(Br)c(Br)c(Br)c1C(=O)OCC(CC)CCCC` (centres undefined), the “activity, negative = cytotoxicity” value is -11.8%.
`CCCC1CCCCN1` (centres undefined): the “activity, negative = cytotoxicity” value is -1.48%.
Regarding `CCCC(C)(COC(N)=O)COC(=O)NC(C)C` (centres undefined), the “activity, negative = cytotoxicity” value was -14.9%.
Consider `C#C[C@]1(O)CC[C@H]2[C@@H]3CCC4=CC(=O)CCC4=C3C=C[C@@]21CC`, for which the Potency is 13.3 µM (active).
Regarding `C=C(C)C(=O)OCCCCOC(=O)C(=C)C`, the “activity, negative = cytotoxicity” value was -15.6%.
Turning to `O=C(NC(=O)c1cc(F)c(F)cc1Cl)Nc1cc(F)ccc1N1CCC(C(=O)O)CC1`, the “activity, negative = cytotoxicity” value was 5.42%.
On the same count and under the same terms, the same measure for `FC(Cl)(Cl)C(F)(Cl)Cl`: 8.81% [at 95 µM].
As to `CC(=O)NNc1ccccc1`, the Potency was 2.15 µM (active).
With `CCN(C(C)=O)c1cccc(-c2ccnc3c(C#N)cnn23)c1`, the “activity, negative = cytotoxicity” value is 0.549%.
`OCCCl`: the “activity, negative = cytotoxicity” value was -15.9%.
For the compound `CCc1cnc(C2=NC(C)(C(C)C)C(=O)N2)c(C(=O)O)c1` (centres undefined), the Potency entry is “inactive”.
The same measure, in the same setting: the same measure for `O=C(CCl)CCl`: 0.273 µM (active).
Take `O=P(OCC(Br)CBr)(OCC(Br)CBr)OCC(Br)CBr` (centres undefined): the Potency was 55.2 µM (active) and 20.6 µM (active).
As for `SCc1ccccc1`, the “activity, negative = cytotoxicity” value was 7.75% [at 95 µM].
As to `O=C(O)C(F)(F)C(F)(F)C(F)(F)C(F)(F)C(F)(F)C(F)(F)C(F)(F)C(F)(F)F`, the “activity, negative = cytotoxicity” value is -16.8%.
As for `Clc1ccccc1`, the “activity, negative = cytotoxicity” value was 0.545%.
As to `CCC[N+](CCC)(CCC)CCC`, the “activity, negative = cytotoxicity” value was -2.81%.
For `CNC(=O)Oc1cccc(N=CN(C)C)c1`, the Potency is 54.5 µM (active).
On to `O=C(O)c1cc(I)cc(I)c1I`, for which the “activity, negative = cytotoxicity” value was -8.46% [at 95 µM].
For the compound `CCCCC#N`, the “activity, negative = cytotoxicity” value was -1.86%.
As for `CC1(C)CC(=O)CC(C)(C)N1[O]`, the “activity, negative = cytotoxicity” value was -0.997%.
Same read-out and setting: the same measure for `CCCCCCCCCCCCN(C)C`: -29%.
As to `CC(C)c1ccc(OP(=O)(Oc2ccc(C(C)C)cc2)Oc2ccc(C(C)C)cc2)cc1`, the Potency is 61.6 µM (active) and 27.3 µM (active).
On to `CC(=O)OC(c1ccccc1)C(Cl)(Cl)Cl` (centres undefined), for which the “activity, negative = cytotoxicity” value is -26.4%.
On the same count and under the same terms, the same measure for `CCCCCCCCP(=O)(O)O`: -1.97%.
`[Cl-].[Cl-].[Hg+2]`: the Potency was 2.66 µM (active) and 1.92 µM (active) and 386 nM (active).
In the case of `C[Si](Cn1cncn1)(c1ccc(F)cc1)c1ccc(F)cc1`, the Potency was 3.98 µM (active) and 4.86 µM (active).
In the case of `CCCCNC(=O)OCC#CI`, the Potency is 1.36 µM (active) and 1.22 µM (active).
On to `C[C@]12CC[C@H]3[C@@H](CCC4=CC(=O)CC[C@@H]43)[C@@H]1CC[C@@H]2OC(=O)CCc1ccccc1`, for which the “activity, negative = cytotoxicity” value is -4.39%.
